# This is a sample that favours compounds with a hit; in the whole collection about 1.3% have one here.
# LYPLA1 counter: blocks human lysophospholipase 1, a PME1 counter-screen | recombinant LYPLA1, FP-Rh probe fluorescence polarization | inhibition, % at 5.9 µM | 320,000 compounds, 0.16% hits | O75608 | AID 2174;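 active = inhibition above the mean of all tested compounds plus 3 SD, set per campaign, cut at about 14% in these data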;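 also: inhibitors block serine hydrolase probe labeling of LYPLA1 so polarization falls; 0% = enzyme with DMSO and 100% = wells lacking LYPLA1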
# Target sequence (O75608 whole entry, looked up): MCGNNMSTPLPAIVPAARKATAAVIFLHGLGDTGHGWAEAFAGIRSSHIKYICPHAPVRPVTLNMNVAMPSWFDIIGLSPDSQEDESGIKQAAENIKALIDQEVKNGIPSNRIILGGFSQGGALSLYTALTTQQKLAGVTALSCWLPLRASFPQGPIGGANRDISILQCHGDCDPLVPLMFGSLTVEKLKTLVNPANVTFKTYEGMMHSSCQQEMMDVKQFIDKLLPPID
# PREPL inh: human PREPL enzyme inhibition; recombinant PREPL, fluorescence polarization activity-based probe; inhibition, % at 5.96 µM; Q4J6C6; 320,000 compounds, 0.68% hits; in the data active = inhibition above about 43%;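 also: 0% = enzyme with DMSO and 100% = wells lacking enzyme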
# LYPLA2 counter: LYPLA2 (human) inhibition in PME1 counter-screen; O95372; recombinant LYPLA2, FP-Rh probe fluorescence polarization; inhibition, % at 5.9 µM; 320,000 compounds, 0.38% hits;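 active = inhibition above the screen-wide mean plus 3 SD, limit set per campaign, cut at about 26% in these data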;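 also: 0% = LYPLA2 with DMSO and 100% = wells lacking LYPLA2 enzyme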
# PME-1 primary: PME-1 (human) inhibition | Q9Y570 | recombinant PME-1, FP-Rh probe fluorescence polarization | inhibition, % at 5.9 µM | 320,000 compounds, 0.53% hits | AID 2130;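 active = inhibition above the campaign mean of all compounds plus 3 SD, cut at about 26% in these data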;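 also: competitive labeling of PME-1 active site by serine hydrolase directed probe; 0% = PME-1 with DMSO and 100% = wells lacking PME-1 enzyme; inhibitors block probe labeling so polarization falls and inhibition rises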
# Target sequence (Q9Y570 whole entry, looked up): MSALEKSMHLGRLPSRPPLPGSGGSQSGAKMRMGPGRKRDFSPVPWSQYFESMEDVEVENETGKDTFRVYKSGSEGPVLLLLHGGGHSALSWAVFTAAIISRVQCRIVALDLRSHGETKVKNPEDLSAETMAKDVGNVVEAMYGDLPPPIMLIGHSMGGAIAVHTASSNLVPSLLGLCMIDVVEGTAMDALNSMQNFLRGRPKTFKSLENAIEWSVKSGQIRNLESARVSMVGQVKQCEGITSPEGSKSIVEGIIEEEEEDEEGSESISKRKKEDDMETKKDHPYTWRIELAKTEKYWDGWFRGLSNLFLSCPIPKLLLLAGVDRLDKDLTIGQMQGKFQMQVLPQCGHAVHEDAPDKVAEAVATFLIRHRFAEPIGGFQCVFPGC
# Fam108B counter: Fam108B inhibition, counter-screen for RBBP9 inhibitors; 300,000 compounds, 0.33% hits; inhibition, % at 9.51 µM; recombinant Fam108B, FP-Rh probe fluorescence polarization; AID 1947;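 active = inhibition above the screen mean inhibition plus 3 SD, computed separately per campaign, cut at about 18% in these data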;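 also: inhibitors lower polarization as less probe binds the enzyme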
# LYPLA2 conf: LYPLA2 (human) inhibition, confirmation counter-screen. shares compounds with LYPLA2 counter. recombinant LYPLA2, FP-Rh probe fluorescence polarization. inhibition, % at 5.9 µM. 1,100 compounds, 72% hits. AID 2232;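 active = mean inhibition across replicates above the hit cutoff set in the primary screen, cut at about 26% in these data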;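 also: blocked labeling of the enzyme by serine hydrolase FP-Rh probe lowers polarization; 0% = enzyme with DMSO and 100% = wells lacking LYPLA2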
# LYPLA2 ABPP: LYPLA2 (human) inhibition, late stage results. inhibition, % at 20 µM. rhLYPLA2 in mouse brain proteome, gel ABPP FP-Rh. AID 652029. 150 compounds, 30% hits. shares compounds with LYPLA2 counter;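 active = inhibition of LYPLA2 enzyme probe labeling above about 50%, limit read from the data; inactive = inhibition below that limit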;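 also: loss of FP-Rh probe labeling of the LYPLA2 gel band measured as band density; 0% = DMSO only control band and 100% = blank gel background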
# * hit, by the source's call; nt = no result shown.
SMILES,LYPLA1 counter,PREPL inh,LYPLA2 counter,PME-1 primary,Fam108B counter,LYPLA2 conf,others
O=C(O)c1ccc(CN2C(=O)c3ccc(Oc4ccc([N+](=O)[O-])cc4)cc3C2=O)cc1,-5,-25,59*,-5,-4,66*,LYPLA2 ABPP=59*
CCN(CC)CCn1c(=S)[nH]c2cc(C(=O)NCc3ccccc3Cl)ccc2c1=O,-4,-3,-9,-9,2,nt,
Cc1ccccc1OCC(O)CN1CCN(CCN2C(=O)c3cccc4cccc(c34)C2=O)CC1 (stereo not drawn),-3,-17,39*,1,-5,48*,
CO/N=C/c1ccc(N2CCN(C(=O)c3ccc(C)cc3)CC2)c([N+](=O)[O-])c1,3,-7,37*,5,2,39*,
CN1CCN(CCCNC(=O)c2ccc3c(=O)n(CCc4ccccc4)c(=O)[nH]c3c2)CC1,-4,12,29*,0,0,1,
Cn1c2c(c(=O)n(C)c1=O)C(C(F)(F)F)(C(F)(F)F)N=C(c1ccc(Cl)cc1)N2,-1,6,56*,9,1,1,
COc1cccc(NC(=O)CCC2CCN(C(=O)c3ccc(C(C)=O)s3)CC2)c1,1,3,27*,6,-2,32*,
Cc1cccn2c(=O)nc(SCC(=O)NCc3ccc(F)cc3)nc12,-5,-6,3,6,-1,nt,
O=C(c1ccc([N+](=O)[O-])cc1)N1CCOC12CCN(c1ncc(C(F)(F)F)cc1Cl)CC2,1,-1,38*,2,-5,57*,LYPLA2 ABPP=8
O=C(OCC(=O)N1CCCC1)c1cnc(Cl)c(Cl)c1,nt,1,nt,nt,nt,nt,
C/C(=N\NC(=O)c1cc2ccccc2cc1O)c1ccccn1,-9,13,6,19,4,nt,
COc1ccc(C2c3ccc4ccccc4c3Oc3ncn(CCO)c(=N)c32)cc1OC (stereo not drawn),-6,16,-1,-7,-2,nt,
CCOC(=O)C1CCN(C(=O)c2[nH]c3ccc(OC)cc3c2C)CC1,0,10,-7,3,3,nt,
Nc1cc(Cl)ccc1Oc1ccc2ccccc2c1,3,17,28*,3,-3,13,
NC(=O)C1CCN(C(=O)c2ccc(Oc3cc(Cl)cc(Cl)c3)o2)CC1,-1,25,-4,6,4,nt,
O=C1C(Cl)=C(NCCCO)C(=O)c2ccccc21,2,0,0,6,0,nt,
COc1ccc(F)cc1S(=O)(=O)Nc1cccc(C(=O)O)c1,-3,6,-5,8,0,nt,
O=C(O)c1cccc(NC(=S)NC(=O)c2cccc(OCc3ccccc3)c2)c1,2,-40,31*,-6,-9,29*,
Cc1ccc(OCC(=O)Nc2ccc(N3CCN(C(=O)c4ccc(C)cc4)CC3)cc2)cc1,1,9,9,0,4,nt,
CN(C(=O)c1ccc(NC(=O)Cc2ccc(NC(=O)C3CCCN(C(=O)C4CC4)C3)cc2)cc1)C1CC1 (stereo not drawn),3,-1,60*,-1,nt,61*,LYPLA2 ABPP=45
CC(=O)c1ccc(OCC(O)CN2CCN(CCN3C(=O)c4cccc5cccc(c45)C3=O)CC2)cc1 (stereo not drawn),2,3,53*,2,1,59*,LYPLA2 ABPP=20
COc1ccc(C2NS(=O)(=O)N=C2N)cc1 (stereo not drawn),4,8,32*,2,4,-7,
Cc1ccc(S(=O)(=O)N2CCN(c3ccccc3)CC2)cc1C(N)=O,-3,-23,1,1,7,nt,
COc1ccc(Nc2nc(N)c([N+](=O)[O-])c(N3CCCC3)n2)cc1,-1,11,-1,0,-7,nt,
O=C(NCc1ccco1)c1ccc2[nH]c(=O)c(=O)[nH]c2c1,6,2,28*,12,4,0,
SMILES,LYPLA1 counter,PREPL inh,LYPLA2 counter,PME-1 primary,Fam108B counter,LYPLA2 conf,others
CN(C)C(=S)Nc1ccc2c(c1)OCCO2,-1,5,0,-1,-2,nt,
O=C(C1CCC(=O)N1Cc1ccccc1Cl)N1CCN(c2cccc(Cl)c2)CC1 (stereo not drawn),6,12,34*,11,1,32*,
O=C(CN1CCN(C/C=C/c2ccccc2)CC1)NCc1ccc(Cl)cc1,6,-5,42*,4,-4,34*,
CC(=O)c1cc(C#N)c(SCc2ccccc2C#N)nc1C,3,-5,46*,5,-4,46*,
CN(C(=O)COc1ccc([N+](=O)[O-])cc1)C1CCS(=O)(=O)C1 (stereo not drawn),1,-1,31*,-5,4,7,
CCN1C(=O)N[C@@H](c2ccco2)C(C(=O)OC)=C1C,-1,9,2,11,-1,nt,
Cc1cc(C(=O)NC(C)c2ccccc2)c2cc(F)ccc2n1 (stereo not drawn),3,14,28*,3,3,13,
O=C(CCCN1C(=O)c2cccc3cccc(c23)C1=O)N1CCN(c2ccc(F)cc2)CC1,11,-156,54*,4,6,50*,
CCN1CCN(C(=S)NC(C)c2ccccc2)CC1 (stereo not drawn),2,25,8,4,-1,nt,
O=C(NNc1ccccc1[N+](=O)[O-])Nc1ccc(Cl)c(Cl)c1,-10,41,49*,-5,-13,44*,
CC(C)Oc1ccc(C(=O)NC2(C(F)(F)F)NC(=O)N(CCCc3ccccc3)C2=O)cc1 (stereo not drawn),-1,9,0,-3,-2,nt,
COc1ccc(N2CCN(C(=O)COc3ccc(S(=O)(=O)N4CCOCC4)cc3C)CC2)cc1,6,15,28*,-1,2,30*,
O=C(N/C=N/O)C(c1ccccc1)c1ncc(C(F)(F)F)cc1Cl (stereo not drawn),0,16,7,-3,2,nt,
CC(C(=O)NCc1ccccn1)c1ccc([N+](=O)[O-])cc1 (stereo not drawn),0,16,-2,0,2,nt,
COc1ccc(C(=O)COc2ncnc3cc(Cl)ccc23)cc1,0,8,27*,-6,0,31*,
C[C@H]1COC(=O)[C@H](Cc2ccc(F)cc2)CC/C=C/C[C@@H](CC(=O)N[C@@H](CO)Cc2ccccc2)C(=O)N1,nt,41,nt,nt,nt,nt,
COC(=O)N/N=C/c1cccc(OC(=O)c2ccc3c(c2)OCO3)c1,2,1,13,-4,-3,nt,

# Assay outcomes deposited in PubChem by The Scripps Research Institute Molecular Screening Center.
